The supplement of paper PMC6555819

Legend:
Assay in all cases: PBM binding z-score (relative to random genomic background probes); higher = stronger binding; sequences stand for … in GC…GCGATTGACAGCGTAGAATGAAGG
[1] = tested on: FXR:RXRa (NR concentration 270 nM, RXRa partner concentration 90 nM)
How it was run: (§1)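 Random background probes are the reference for binding z-scores. These scores derive from regression-normalized fluorescence on custom Agilent 4×180K protein-binding microarrays incubated 1 h with ligand-free nuclear receptor dimers. Binding was detected with antibodies against each partner (one per run).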

[2] = tested on: LXRa:RXRa (NR concentration 270 nM, RXRa partner concentration 90 nM)
How it was run: as §1

[3] = tested on: LXRa homodimer (NR concentration 270 nM)
How it was run: as §1

[4] = tested on: LXRb:RXRa (NR concentration 270 nM, RXRa partner concentration 90 nM)
How it was run: as §1

[5] = tested on: LXRb homodimer (NR concentration 270 nM)
How it was run: as §1

[6] = tested on: PPARa:RXRa (NR concentration 270 nM, RXRa partner concentration 90 nM)
How it was run: as §1

[7] = tested on: PPARg:RXRa (NR concentration 180 nM, RXRa partner concentration 90 nM)
How it was run: as §1

[8] = tested on: PPARg:RXRa 270nM:90nM, anti-RXR (NR concentration 270 nM, RXRa partner concentration 90 nM)
How it was run: as §1

[9] = tested on: PPARg:RXRa 30nM:10nM, anti-RXR (NR concentration 30 nM, RXRa partner concentration 10 nM)
How it was run: as §1

[10] = tested on: PPARg:RXRa 90nM:30nM, anti-RXR (NR concentration 90 nM, RXRa partner concentration 30 nM)
How it was run: as §1

[11] = tested on: PPARg:RXRa DBDmut IVT, anti-RXR (DBD mutation: RXRa K156A/R161A, NR concentration 270 nM, RXRa partner concentration 90 nM)
How it was run: as §1

[12] = tested on: PPARg:RXRa IVT, anti-PPARg (NR concentration 270 nM, RXRa partner concentration 90 nM)
How it was run: as §1

[13] = tested on: PPARg DBDmut:RXRa IVT, anti-PPARg (DBD mutation: PPARg1 K132A/R137A, NR concentration 270 nM, RXRa partner concentration 90 nM)
How it was run: as §1

[14] = tested on: PPARg DBDmut IVT, anti-PPARg (DBD mutation: PPARg1 K132A/R137A, NR concentration 270 nM)
How it was run: as §1

[15] = tested on: PPARg homodimer (NR concentration 180 nM)
How it was run: as §1

[16] = tested on: PXR:RXRa (NR concentration 270 nM, RXRa partner concentration 90 nM)
How it was run: as §1

[17] = tested on: PXR homodimer (NR concentration 270 nM)
How it was run: as §1

[18] = tested on: RARa:RXR (NR concentration 270 nM, RXRa partner concentration 90 nM)
How it was run: as §1

[19] = tested on: RARa homodimer (NR concentration 270 nM)
How it was run: as §1

[20] = tested on: RARb:RXRa (NR concentration 270 nM, RXRa partner concentration 90 nM)
How it was run: as §1

Sequence | PBM binding z-score [1] | PBM binding z-score [2] | PBM binding z-score [3] | PBM binding z-score [4] | PBM binding z-score [5] | PBM binding z-score [6] | PBM binding z-score [7] | PBM binding z-score [8] | PBM binding z-score [9] | PBM binding z-score [10] | PBM binding z-score [11] | PBM binding z-score [12] | PBM binding z-score [13] | PBM binding z-score [14] | PBM binding z-score [15] | PBM binding z-score [16] | PBM binding z-score [17] | PBM binding z-score [18] | PBM binding z-score [19] | PBM binding z-score [20]
GCTAGTTGGTCAGTAAAAGGTCACGCACCGGTCG | 4.11 | 4.91 | 4.69 | 4.3 | 0.681 | 4.73 | 3.18 | 5.04 | 2.52 | 4.78 | 1.6 | 2.94 | 1.14 | 0.145 | 5.9 | 5.48 | 1.28 | 6.73 | 4.45 | 4.47
AGAACGAGGGCACGCTGAGTTGATAGAAGAGTAG | 0.553 | 0.362 | -0.441 | 0.106 | -0.925 | 2.09 | 2.05 | 1.54 | 0.398 | 1.11 | 3.93 | 3.46 | 0.756 | 0.00527 | 0.193 | 1.28 | -0.0963 | 0.661 | -0.807 | 2.31
TCGAGTAGCTTAGTCGGGGCATTCAGCCAACATA | -0.445 | -0.555 | -0.699 | -0.343 | -0.785 | -0.102 | -0.707 | -0.0775 | 0.66 | 0.255 | 0.289 | -0.763 | -1.22 | -0.887 | -1.34 | -0.503 | -1.1 | -0.495 | -0.83 | -0.355
TGATATAGGTAATACAGGTGAAAGTCGGCATCTA | 0.306 | 0.701 | 0.521 | 0.418 | 0.00189 | 2.16 | 2.39 | 2.3 | 1.33 | 2.05 | 4.32 | 4.45 | 1.57 | 1.13 | 1.38 | 0.409 | 0.476 | 0.69 | 0.77 | 0.624
CCTGCTAGGTCATTGGTCAGCTAAAGCAGCTCGC | 4.06 | 3.07 | 0.559 | 2.13 | 0.108 | 3.56 | 3.71 | 4.63 | 1.79 | 4.05 | 3.86 | 3.73 | 0.135 | -0.404 | 1.24 | 1.47 | 0.029 | 2.07 | -0.492 | 3.97
GCGACTGGGGTAAAGCAGGTTACCATAAGGTTGG | 0.315 | 0.949 | -0.396 | 0.852 | -0.819 | 1.66 | 0.941 | 1.19 | 0.0678 | 0.64 | 3.33 | 2.74 | -0.328 | -0.991 | -0.0118 | 0.651 | -0.238 | 0.955 | -0.412 | 0.44
GCTCGGAGGATAAGGTCAGAGCTTTGTCCGTAGA | 2.22 | 1.66 | -0.483 | 1.26 | -1.34 | 2.62 | 0.136 | 1.3 | -0.139 | 0.94 | -0.248 | 0.29 | -0.531 | -1.51 | 0.565 | 1.86 | -0.244 | 2.62 | -0.904 | 3.29
